{
  "source": "PubChem BioAssay (NCATS)",
  "note": "Values joined by “and” are separate entries in the source; they are usually repeats but may differ in a detail not shown here. Equal values may be shown once. Records with an inconclusive call do not appear. Active and inactive are the calls of the source. Calls come from the whole dose curve.",
  "data": [
    {"target": "Bile acid receptor (Homo sapiens) (UniProt Q96RI1)", "sequence (Q96RI1 whole entry, looked up)": "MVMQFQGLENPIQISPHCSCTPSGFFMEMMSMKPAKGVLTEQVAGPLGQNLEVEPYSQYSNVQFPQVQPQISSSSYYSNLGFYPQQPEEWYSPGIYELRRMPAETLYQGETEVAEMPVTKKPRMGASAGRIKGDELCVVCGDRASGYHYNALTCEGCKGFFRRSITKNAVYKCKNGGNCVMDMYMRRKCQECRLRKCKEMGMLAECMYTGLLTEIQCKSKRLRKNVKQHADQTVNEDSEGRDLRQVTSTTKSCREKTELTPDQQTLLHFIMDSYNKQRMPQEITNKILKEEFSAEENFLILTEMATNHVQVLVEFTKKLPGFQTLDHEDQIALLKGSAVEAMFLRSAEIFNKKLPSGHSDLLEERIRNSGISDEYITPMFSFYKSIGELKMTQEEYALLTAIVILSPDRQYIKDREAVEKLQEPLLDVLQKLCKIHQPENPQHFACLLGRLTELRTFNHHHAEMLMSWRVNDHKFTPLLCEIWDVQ", "test": "qHTS assay for small molecule agonists of farnesoid X receptor signaling (AID 588527);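 note: series mostly up to about 77 µM; 0% = vehicle basal and 100% = reference agonist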", "conditions": "HEK293T FXR-UAS-bla, beta-lactamase ratio, 16 h; stronger effect = higher value", "source_text": "NIH Chemical Genomics Center [NCGC] U.S. Environmental Protection Agency [EPA] National Institutes of Environmental Health Sciences [NIEHS] National Toxicology Program [NTP] NCGC Assay Overview The farnesoid-X-receptor (FXR), a nuclear hormone receptor is highly expressed in liver, intestine, kidney and adrenal cortex. Natural ligands of FXR are the bile acids (Cholic acid, Chenodeoxy cholic acid etc). It is an important regulator of diverse metabolic pathways, including the bile acid homeostasis, lipid and glucose metabolisms. FXR regulates the expression of target genes by binding either as a monomer or as a heterodimer with RXR (retinoid X receptor). As FXR regulates a large number of target genes involved in bile acid, lipoprotein and glucose metabolisms, it is a potential pharmacological target for bile acid and lipid disorders. Thus screening environmental chemicals on FXR signaling can be used for the studies focused on metabolic syndrome, hepatic and intestinal toxicity etc.\nNCGC Assay Protocol Summary Using a beta-lactamase reporter-gene under control of Farnesoid X receptor (FXR) response element, a cell-based assay [GeneBLAzer FXR-UAS-bla assay developed by Invitrogen] was used to measure FXR ligands signaling. GeneBLAzer FXR-UAS-bla HEK293T cells were used with assay medium containing 10% dialyzed FBS. The assay was performed in clear bottom black Greiner 1536-well plates. Chenodeoxycholic acid and Guggulsterone were used in the screen as agonist and antagonist positive controls respectively. Library compounds were measured for their ability to stimulate the reporter gene activity. Compounds were screened in a titration series in 1536-well format. […] Data was normalized relative to Chenodeoxycholic acid control (100 uM, 100%), and DMSO only wells (basal, 0%). Concentration-response titration points for each compound were fitted to the Hill equation yielding concentrations of half-maximal stimulation (EC50) and maximal response (efficacy) values. qHTS protocol for FXR beta-lactamase assay in agonist mode [Step] [Parameter] [Value] [Description] 1. Reagent; 6 uL; 5000 cells/well 2. Incubation; 37 C for 5-7 hrs 3. Compounds; 23 nL; 0.59 nM to 92 uM 4. Controls (Chenodeoxycholic acid); 23 nL, - One column with dose response, start 200 uM, 1:2 dilutions in duplicates - Final concentrations of 100 uM and 60 uM in two columns 5. Incubation; 37 C for 16 hrs 6. Detection reagent; 1 uL of CCF4-dye 7. Incubation; RT for 2 hrs 8. Detection; Fluorescence; Envision plate reader", "values": [
      {"smiles": "C=CCN=C=S", "activation": "-2.58% (inactive)"},
      {"smiles": "O=[N+]([O-])C(Br)(CO)CO", "activation": "2.54% (inactive)"},
      {"smiles": "O=C(O)c1cc[c]([Hg][Cl])cc1", "activation": "1.46% (inactive)"},
      {"smiles": "ClC1C(Cl)C(Cl)C(Cl)C(Cl)C1Cl", "note": "(stereo not given)", "activation": "1.57% (inactive) [middle of 4 runs]"},
      {"smiles": "CCCCCCCCOC(=O)c1ccccc1C(=O)OCCCCCCCC", "activation": "1.69% (inactive)"},
      {"smiles": "ClC(Cl)(Cl)Cl", "activation": "-1.25% (inactive) and -2.57% (inactive)"},
      {"smiles": "COCC(C)N(C(=O)CCl)c1c(C)csc1C", "note": "(stereo not given)", "activation": "0.208% (inactive)"},
      {"smiles": "CC(C)(C)c1cc(O)ccc1O", "activation": "0.716% (inactive) and -1.49% (inactive) and 4.72% (inactive)"},
      {"smiles": "NNC(N)=O", "activation": "-1.54% (inactive)"},
      {"smiles": "CCCSP(=O)(OCC)SCCC", "activation": "2.76% (inactive)"},
      {"smiles": "O=[N+]([O-])c1ccc(F)c([N+](=O)[O-])c1", "activation": "-1.56% (inactive)"},
      {"smiles": "CC(C)Nc1ccc(Nc2ccccc2)cc1", "activation": "3.94% (inactive)"},
      {"smiles": "O=C1CCO1", "activation": "0.979% (inactive)"},
      {"smiles": "Clc1ccccc1Cl", "activation": "-2.33% (inactive)"},
      {"smiles": "O=C(NCNC(=O)NC1C(=O)NC(=O)N1CO)NC1C(=O)NC(=O)N1CO", "note": "(stereo not given)", "activation": "1.1% (inactive)"},
      {"smiles": "ClC=C(Cl)Cl", "activation": "-1.52% (inactive) and -2.36% (inactive)"},
      {"smiles": "CCCCCl", "activation": "1.93% (inactive)"},
      {"smiles": "COC1=CC(=O)O[C@@H](/C=C/c2ccccc2)C1", "activation": "-0.876% (inactive)"},
      {"smiles": "C[C@H]1CC[C@@H]2[C@@H](C)[C@H]3[C@H](C[C@H]4[C@@H]5CC=C6CC(O[C@@H]7O[C@H](CO)[C@H](O)[C@H](O[C@@H]8O[C@H](CO)[C@@H](O)[C@H](O)[C@H]8O)[C@H]7O[C@H]7O[C@@H](C)[C@H](O)[C@@H](O)[C@H]7O)CC[C@]6(C)[C@H]5CC[C@]34C)N2C1", "note": "(stereo not given in full)", "activation": "11.7% (inactive)"},
      {"smiles": "[O]=[Cr](=[O])([OH])[O][Cr](=[O])(=[O])[OH]", "activation": "9.26% (inactive) and 4.19% (inactive)"}
    ]}
  ]
}
